Screening data as filed in PubChem.
Sampled rows, rich in hits. Any-hit rate of the full collection: about 7.5%.
Rab9 promoter act – activators of Rab9 promoter; Huh7 Rab9 promoter-luciferase reporter, luminescence, 24 h; Potency, µM (doses to about 9.22 µM), for inactives: top-dose activation, negative = inhibition, actives largely listed as activators; hit rate 2.8% among 320,000; AID 485297; also: % of control where 0% means no effect; nearly all actives have a fitted effect of over 60% in size
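Huh7 cells stably carrying Rab9 promoter–luciferase reporter, plated 1500 cells/well, compound added after 2 h and incubated 24 h at 37 °C; luciferase luminescence then read after 10 min with detection reagent.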
ELG1 genotoxic – induces genotoxicity in HEK293T cells with luciferase-tagged ELG1. HEK293T ELG1-luciferase reporter, luminescence, 16 h. Potency, µM (titrated, usually from 46 µM), inactives show top-dose activity change, positive = activation, most hits filed as activators. hit rate 1.3% among 330,000. AID 504466; also: % of control where 0% means no effect; nearly all actives have a fitted effect of over 60% in size
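Reporter readout depends on ELG1 protein level, which increases with genetic stress. After 16 hr compound exposure at 37 °C, luciferase activity was quantified using ONE-Glo.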
NPC1 promoter act – NPC1 promoter activation. hit rate 2.4% among 320,000. Huh7 NPC1 promoter luciferase reporter, 24 h. Potency, µM (top dose mostly 9.22 µM), for the others: top-dose activation, usual class: activators; also: % of control where 0% means no effect; nearly all actives have a fitted effect of over 60% in size
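Huh7 cells stably carrying NPC1 promoter–luciferase, plated in Opti-MEM with 10% FBS for 2 h, were exposed to compound in DMSO for 24 h at 37 °C; luciferase reagent was added for 10 min and luminescence read.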
SMN2 splice up – enhancers of SMN2 splice variant expression | HEK293 SMN2-luciferase splicing reporter, luminescence, 30-36 h | Potency, µM (top dose mostly 46.1 µM), for inactives: top-dose activity change, positive = activation, hits mostly activators | hit rate 2.8% among 210,000 | AID 1458; also: % of control where 0% means no effect; nearly all actives have a fitted effect of over 55% in size
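qHTS luciferase splicing reporter: luminescence rises when SMN2 exon 7 is included in transfected HEK293 cells. Compound exposure lasted 30-36 h at 37C, with 4.5 mM final sodium butyrate as control, followed by a ONE-Glo read.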
FLuc modulator – firefly luciferase modulation, counter-screen for miR-21 project | hit rate 6.9% among 360,000 | P08659 | purified FLuc, Km substrates, luminescence inhibition | Potency, µM (highest dose often 57.5 µM), inactives show at the top dose activity change, negative = inhibition, usual class: inhibitors | AID 588342;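 also: plate controls were vehicle for no effect and reference inhibitor for full effect; nearly all actives have a fitted effect of over 55% in size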
Target sequence (P08659 whole entry, looked up): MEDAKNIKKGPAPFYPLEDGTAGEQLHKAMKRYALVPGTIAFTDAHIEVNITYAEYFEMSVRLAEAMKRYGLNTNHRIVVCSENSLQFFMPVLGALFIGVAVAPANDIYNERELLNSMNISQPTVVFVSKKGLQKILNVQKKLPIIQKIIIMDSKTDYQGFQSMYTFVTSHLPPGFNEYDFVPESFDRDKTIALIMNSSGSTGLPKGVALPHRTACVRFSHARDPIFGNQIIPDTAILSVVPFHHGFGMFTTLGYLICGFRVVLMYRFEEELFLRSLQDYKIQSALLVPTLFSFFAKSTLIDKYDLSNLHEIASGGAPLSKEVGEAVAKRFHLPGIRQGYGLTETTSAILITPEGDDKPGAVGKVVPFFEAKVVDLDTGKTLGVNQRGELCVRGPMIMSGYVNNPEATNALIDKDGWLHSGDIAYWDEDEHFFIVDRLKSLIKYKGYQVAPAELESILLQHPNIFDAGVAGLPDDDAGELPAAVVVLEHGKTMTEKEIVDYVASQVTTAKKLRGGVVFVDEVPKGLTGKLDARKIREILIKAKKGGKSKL
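Biochemical qHTS of compounds, final roughly 60 µM downward over six points, against 10 nM purified firefly luciferase using Km concentrations of substrates (10 uM D-luciferin, 10 uM ATP) in Tris acetate pH 7.5 buffer; luminescence output.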
An asterisk follows results filed as active; ? = inconclusive; · = no result shown; [ ] = dose if it differs, or a comment. Calls follow the shape of the dose curve; as a rule, active = well fitted curve in the direction sought with a large enough effect; inconclusive = small, poorly fitted or top-dose-only effect, or another doubt; inactive = no such curve, though single readings can be large; an effect the other way counts as inactive or inconclusive. Potency is read from the fitted curve at half-maximal effect.

SMILES | Rab9 promoter act | ELG1 genotoxic | NPC1 promoter act | SMN2 splice up | FLuc modulator
CCC(=O)Nc1cccc(-c2ccc(N3CCN(C)CC3)nn2)c1 | ? | ? | 2.5µM* | · | 6.7µM*
COc1cc(N=Nc2ccc3ccccc3c2)ccc1O | ? | 12µM* | 3.2µM* | · | 5.4µM*
O=C(NCCc1ccccc1)c1c(F)cccc1F | 1.4µM* | ? | 1.6µM* | · | 17µM*
COc1ccc(NC(=O)CSc2nnc(N)s2)cc1 | 14% | 8% | 9% | 14% | -12%
O=C(COC(=O)C1CCC(=O)N1)Nc1ccccc1OC(F)F (centres undefined) | · | -4% | · | · | ·
CCCn1nc(NC(=O)c2cccs2)c2cc3cc(OC)ccc3nc21 | 6% | 19% | 5% | 22% | 11µM*
O=C(CNc1cccc(S(=O)(=O)N2CCOCC2)c1)N1CCc2ccccc21 | 0% | 7% | 5% | · | -27%
CCCOc1ccc(CSc2ncn[nH]2)cc1 | 26% | ? | 17% | ? | 11µM*
Cc1cccc(-c2ccc3ncnc(NCc4cc(C)cs4)c3c2)c1 | -4% | · | -3% | · | 4%
Cc1cccc2sc(NC(=O)C3CC3)nc12 | 14% | 1% | 15% | · | -11%
CCCc1ccc(OCc2ccc(C(=O)Nc3ccccc3C(=O)OC)o2)cc1 | · | · | · | ? | 19µM*
COc1ccc(/C=C2/SC(=S)N(CCC(=O)O)C2=O)cc1 | -12% | -4% | -8% | -13% | 5.4µM*
CC(/C=N/NC(=O)C(O)c1ccccc1)=C\c1ccccc1 (centres undefined) | ? | 7% | ? | 22% | 13µM*
CCOC(=O)c1cnc(-c2ccccc2)nc1N | 2µM* | 3.3µM* | 2.8µM* | 7.1µM* | 9.5µM*
COc1cccc(C(=O)Nc2cccc(OC(C)=O)c2)c1 | ? | 6% | ? | 11µM* | ?
Nc1ccc(-c2ccc(N)c(O)c2)cc1O | · | · | · | -8% | ·
Cc1ccc(S(=O)(=O)N/N=c2\oc3ccccc3cc2C(=O)Nc2cccc(C)c2)cc1 | -2% | 13% | -1% | 12% | -1%
Cc1nnsc1C(=O)NNc1ccc(C(C)(C)C)cc1 | 2% | -5% | 1% | · | -3%
O=C(CNC(=O)c1ccc(F)cc1)N/N=C/c1cccnc1 | 0% | 0% | -6% | · | -1%
COc1ccccc1NC(=O)c1sc2nc3c(cc2c1N)CCCCCC3 | · | · | · | -5% | -11%
C(#Cc1ccccc1)Cn1nnc2ccccc21 | ? | ? | ? | 22% | 17µM*
COc1ccc(S(=O)(=O)Nc2cccc(-c3ccc(N4CCCCCC4)nn3)c2)cc1 | · | · | · | · | 6.7µM*
O=C(Nc1ccccc1)Nc1ccccc1C(=O)NCc1ccccc1 | 15% | 1% | 5% | 1% | 21µM*
Cn1cnnc1SCC(=O)c1ccc2c(c1)CCCC2 | 23% | ? | 14% | 5% | 19µM*
CCc1ccc(NC(=O)Cn2c(=O)n(CCCCC(=O)NCc3ccc4c(c3)OCO4)c(=O)c3ccccc32)cc1 | · | · | · | 13% | -1%
SMILES | Rab9 promoter act | ELG1 genotoxic | NPC1 promoter act | SMN2 splice up | FLuc modulator
CCOC(=O)c1cccc(NC(=O)/C=C/c2cccc([N+](=O)[O-])c2)c1 | 16% | 2% | 0% | -22% | -11%
N=c1oc2cc(O)ccc2cc1C(=O)Nc1ccccn1 | 2% | 4% | 1% | -7% | ?
O=C(COc1ccc2c(c1)CCC2)N1CCc2ccccc21 | 1.1µM* | 12µM* | 2.8µM* | ? | 5.4µM*
COCCNC(=O)C1(S(=O)(=O)c2ccccc2)CC=CC1 | 17% | 6% | -1% | · | 1%
CC(=O)Nc1cccc(-c2cn3cccnc3n2)c1 | · | · | · | · | -2%
CCOC(=O)CNC(=O)c1ccc(SCC)cc1 | ? | ? | ? | · | 19µM*
Cc1cccc(-c2nc(SCC(=O)N(C)c3ccccc3)c3c(=O)n(C)c(=O)n(C)c3n2)c1 | · | · | · | · | -2%
Nc1c(C(=O)Nc2ccc(Cl)cc2)oc2ccccc12 | 2.5µM* | 2.3µM* | 1.4µM* | 24% | 2.7µM*
O=C(c1cn(-c2ccccc2)nc1-c1cccs1)N1CCOCC1 | -4% | 1% | -1% | -8% | ?
C=CCOc1ccc(/C(O)=C2/C(=O)C(=O)N(CCCn3ccnc3)C2c2cccs2)cc1 (centres undefined) | ? | 4% | 25% | 3% | 15µM*
Cc1cc(C)nc(NC(=O)/C=C/c2ccccc2Cl)c1 | ? | ? | ? | 13µM* | 3µM*
CC(=O)c1sc(NC(=O)C2(F)C(F)(F)C(F)(F)C(F)(F)C(F)(F)C2(F)F)nc1C | -46% | -10% | -36% | -57% | ?
COC(=O)c1sccc1-c1ccc(C(=O)Nc2cccc(Cl)c2)o1 | 3.5µM* | 14% | ? | ? | 9.5µM*
COC(=O)c1cc2sccc2n1Cc1nc(-c2cccc(Br)c2)oc1C | · | · | · | 3% | -2%
CC(Oc1ccc(Cl)cc1Cl)c1nc(-c2ccc(NC(=O)c3ccccn3)cc2)no1 (centres undefined) | ? | ? | 2.8µM* | ? | 9.5µM*
COc1ccc(-c2nc3c(c4c2C[C@H](c2ccccc2)OC4)CN(S(=O)(=O)c2ccc(C#N)cc2)CC3)c(C)c1 | · | · | · | 6%[9.22 µM] | ·
CN(Cc1cn[nH]c1-c1ccc(-c2ccccc2)cc1)CC1CCOCC1 | 16% | 3% | 5% | · | ?
Cc1cccc(C)c1NC(=O)Cn1cc(C(=O)C2CC2)c2ccccc21 | · | · | · | -14% | -4%
CC(=O)Nc1cccc(-c2csc(NCc3ccco3)n2)c1 | 1% | ? | 8% | ? | 17µM*
CCOC(=O)CNC(=O)CSc1nnc(SCC(=O)NCC(=O)OCC)s1 | 3% | 5% | 2% | -32% | -3%
Cc1cc(OCc2ccc(C(=O)n3cccn3)o2)ccc1Cl | ? | ? | ? | 11µM* | ?
O=C(CCNC(=O)N1CCn2c1nc1ccccc12)NCc1ccc(Cl)cc1 | -2% | -5% | -3% | · | -2%
Nc1nc(CCl)nc(N(c2ccccc2)c2ccccc2)n1 | -58% | -9% | -44% | · | 1%
Oc1ccc(/C=N/N2CCN(c3ccccn3)CC2)cc1 | -1% | 14% | 1% | · | ?
Cc1nc2ncnn2c(C)c1CCC(=O)N1CC(C)CC(C)C1 (centres undefined) | 0% | 0% | -3% | -6% | -2%
CN(C)c1nc(-c2ccoc2)nc2ccccc12 | · | · | · | 0% | ·
O=C1/C(=C/c2cccs2)CCC/C1=C\c1cccs1 | 3.5µM* | ? | 1.3µM* | · | 1.9µM*
CCN(CC)S(=O)(=O)c1ccc(/C=C/C(=O)Nc2c(C)n(C)n(-c3ccccc3)c2=O)cc1 | 9% | -6% | -1% | -2% | 4%
Cc1ccc(CN/C=C/C(=O)c2ccc(Br)cc2)cc1 | 20% | 5% | 20% | 17% | 17µM*
COC(=O)c1ccc(COc2ccc(C(C)(C)C)cc2)o1 | 0.35µM* | ? | 0.71µM* | · | 17µM*
